The entries come from a sample that favours hits as a whole.
Pf apPOL inh: Pf-apPOL DNA polymerase inhibition | AID 1794808 | actives 0.25% (n = 210,000) | Recombinant Pf-apPOL, molecular beacon fluorescence, 1.5 h | inhibition, % at 10 µM
mHTT CaM bind: mHTT-calmodulin interaction abrogation; P42858; inhibition, % at 15 µM; AlphaScreen His-mHTT/GST-CaM binding, luminescence; actives 3.6% (n = 190,000)
Numbers stand for hits; . = inactive; / = no result given. Cut-off read from the data, not from the text of the source: active = inhibition above about 50%; inactive = the rest.

SMILES	Pf apPOL inh	mHTT CaM bind
CCCC(=O)Nc1ccccc1NC(=O)COc1ccc(Br)cc1	.	.
COc1ccc(S(=O)(=O)Nc2ccc(Cl)cc2C)cc1Br	.	.
O=C(NCCc1ccc(Cl)cc1)C1(S(=O)(=O)c2ccc(Cl)cc2)CC1	.	.
CC(C)c1cc(C2CCCN2C(=O)c2c(Br)cnn2C)no1 (stereo not given)	.	.
CCOc1ccc(N=c2scc(-c3ccc(Br)cc3)n2CCO)cc1	.	.
CC(=O)c1ccc2c3c([nH]c2c1)CCCC3	.	.
CCOc1ccc(CC(=O)N2CC3CN(S(=O)(=O)c4cccc(C)c4)CC(C2)O3)cc1	.	.
Cc1ccc(-c2csc3ncnc(Nc4ccc(N5CCOCC5)cc4)c23)cc1	.	60
Cc1ccc(C(=O)Nc2c3c(nn2-c2ccccc2C)CSC3)cc1	.	.
CCOc1ccc(NC(=O)c2cccc3[nH]cc(CN4CCSCC4)c23)cc1	.	.
Cn1c(=O)[nH]c(=O)c2c1nc(SCC(O)CO)n2CC(N)=O (stereo not given)	65	.
CCC(C)(C)c1ccc(OCC(O)CN2CCOCC2)c(C(C)(C)CC)c1 (stereo not given)	.	94
COc1ccc(C(=O)C(C)OC(=O)CCc2c[nH]c3ccccc23)cc1 (stereo not given)	.	90
Cc1ccccc1C1CCCN1C(=O)Cc1ccc(Cl)cc1 (stereo not given)	.	58.0
O=C(CC1CCCCN1S(=O)(=O)c1ccc(Cl)cc1)NC1CCCC1 (stereo not given)	.	.
Cc1nc2c(C(=O)NCc3ccccc3Cl)c[nH]n2c(=O)c1Cl	.	.
N#C/C(=C\c1cn(Cc2ccc(Cl)cc2)c2ccccc12)C(=O)NCC1CCCO1 (stereo not given)	.	.
O=C1OC(c2ccc(Cl)cc2)=C/C1=C\c1ccccc1	.	.
Cc1nc(-c2ccncc2)nc2c1CCC(=O)N2Cc1ccco1	.	.
CCN1CCC2(CC1)N=C(c1ccc(C)cc1)CC(c1cccc(OC)c1O)N2 (stereo not given)	.	.
O=C1S/C(=C\c2ccc(O)cc2)C(=O)N1c1ccc(O)cc1	.	55
Cc1nc(NCCNC(=O)Nc2ccc(C)c(F)c2)cc(N2CCOCC2)n1	.	.
O=C1c2ccccc2C(=O)c2c(O)ccc(O)c21	.	.
COc1ccc2c(c1)c(=O)c1ccccc1n2CC(=O)Nc1ccc(C(F)(F)F)cc1	.	.
O=C(c1ccco1)N1CCCC2(CC(c3ccc(Cl)cc3)=CO2)C1 (stereo not given)	.	.
SMILES	Pf apPOL inh	mHTT CaM bind
O=C(Cc1ccc(F)cc1)N(CCCn1ccnc1)c1nc2c(Cl)cccc2s1	.	91
CCn1cc(C2=CCN(C(=O)Nc3ccc(C)c(C)c3)CC2)c2cccnc21	.	.
CC1(C)CC2(CC(C)(C)N1)OC(=O)N(C1CC1)C2(C)O (stereo not given)	.	.
COc1cc(C2N(c3ccc(Cl)c(Cl)c3)C(=O)C3CCCN32)cc(OC)c1OC (stereo not given)	.	100
O=C(c1cccc(F)c1)N(CCCn1ccnc1)c1nc2c(F)cccc2s1	.	.
CCOc1ccccc1NS(=O)(=O)c1ccc(OCC)c2ncccc12	.	.
CCN(CC)C(=O)Cn1cc(/C=C2\C(=O)NC(=O)N(c3cccc(C)c3C)C2=O)c2ccccc21	.	56
O=C(Nc1nnc2ccccn12)c1ccc(C(F)(F)F)cc1	.	.
CCN1CCC2(CC1)N=C(c1ccc(F)cc1)CC(c1cc(Cl)ccc1O)N2 (stereo not given)	.	.
Cc1ccc2nc(C3CN(C(=O)c4cc(-c5cccs5)[nH]n4)C3)[nH]c2c1	.	53
Cc1ccnc(Nc2ccc(N3CCN(C(=O)c4cnccn4)CC3)nn2)c1	.	90
COc1ccc(S(N)(=O)=O)cc1	.	.
O=C(Nc1ccc(Oc2ccccc2)cc1)c1cccnc1	.	.
COc1cc(-c2nc3sc(-c4ccc(OC5CCCC5)c(OC)c4)nc3s2)ccc1OC1CCCC1	/	.
NS(=O)(=O)C#Cc1ccccc1	.	.
O=C1S/C(=C\c2ccc(F)cc2)C(=O)N1CNc1cccc(Cl)c1	.	.
Cc1ccc(S(=O)(=O)NCCC(O)C(C)(C)C)s1 (stereo not given)	.	.
Cc1nc2c(C(=O)NCCc3ccccc3Cl)c[nH]n2c(=O)c1Cl	.	57
Cn1c2ccc(Br)cc2c2nnc(SCCN3CCOCC3)nc21	.	80
COc1ccc(C(=O)Oc2cc(C)[nH]c(=O)c2[N+](=O)[O-])c(OC)c1	.	56
O=C1CSC(=NC(=O)N2c3ccccc3Sc3ccccc32)N1	.	.
CC(C)c1ccc(S(=O)(=O)NCCC2CCN(C(=O)c3ccccc3)CC2)cc1	.	51
COc1ccc(OC)c(NS(=O)(=O)c2ccc(-c3ccccc3)cc2)c1	.	.
COc1ccc(C=O)cc1OCc1ccccc1[N+](=O)[O-]	94	.
O=[N+]([O-])c1cc(Cc2ccccc2)ccc1O	.	.
SMILES	Pf apPOL inh	mHTT CaM bind
CCOc1ccc(Nc2cc(N3CCOCC3)c3noc4c3c2C(=O)c2ccccc2-4)cc1	.	.
N#CC1=C(S)NC(O)(c2ccccc2)C([n+]2ccccc2)C1c1ccccc1Br (stereo not given)	.	77
Cc1ccc(C(=O)ON=C2C=CC(=NOC(=O)c3ccccc3Br)C=C2)cc1	.	.
CC(C)c1ccc(NC(=O)C2CC2)cc1	.	.
COc1ccc(NC(=O)Nc2cccc(-c3ccc(N4CCOCC4)nn3)c2)cc1OC	.	50
Cc1cc(Cl)ccc1N1CCN(C(=O)Cc2ccccc2)C(C)C1=O (stereo not given)	.	.
O=c1[nH]c2ccc(N=Cc3cc(O)ccc3Br)cc2[nH]1	.	.
Cc1ccc(C)n1-c1ccc(S(N)(=O)=O)cc1	.	75
CCOC(=O)CC(=O)Nc1nc(C23CC4CC(CC(C4)C2)C3)cs1	.	.
CC(C)(C)CC(C)(C)c1ccc(OCC(O)CN2CCCC2)cc1 (stereo not given)	.	100
Nc1c(C(=O)c2ccc(Cl)cc2)sc2[nH]c(=O)c(C(=O)O)cc12	.	59
COc1cc2c(c([N+](=O)[O-])c1)NC(c1ccc(Br)cc1)C1CC=CC21 (stereo not given)	.	.
Cc1cccc(C(=O)Nc2ccc(I)cc2)c1	77.4	.
C=CCN1C(=O)C(C)(C)COc2ccc(NC(=O)Oc3ccccc3)cc21	.	.
OC(COc1ccc(F)cc1)CN1CCN(c2cccc(Cl)c2)CC1 (stereo not given)	.	81
